From ChEMBL document CHEMBL3988442, “University of Dundee, Small-Polar-MMV Screening Library” (2021) come the findings set out here.

The structures appear in SMILES notation. For some assays here: Entries with a potency or affinity are not part of this list.

Common to all, as to parameters: scale not given: direction of the effect not stated beside the values
Assay [1] has as its target Protein translocase subunit SecA (Escherichia coli (strain K12)) (UniProt P10408). Nature of the assay: Assay to Identify E. coli SecA ATPase Inhibitors. It is filed as functional. The conditions noted are these: 30 µM.
Assay [2] concerns the target T1, Ubiquitin-activating enzyme e1, putative (Leishmania donovani (strain BPK282A1)) (UniProt E9BSI1).
T1 sequence (whole entry): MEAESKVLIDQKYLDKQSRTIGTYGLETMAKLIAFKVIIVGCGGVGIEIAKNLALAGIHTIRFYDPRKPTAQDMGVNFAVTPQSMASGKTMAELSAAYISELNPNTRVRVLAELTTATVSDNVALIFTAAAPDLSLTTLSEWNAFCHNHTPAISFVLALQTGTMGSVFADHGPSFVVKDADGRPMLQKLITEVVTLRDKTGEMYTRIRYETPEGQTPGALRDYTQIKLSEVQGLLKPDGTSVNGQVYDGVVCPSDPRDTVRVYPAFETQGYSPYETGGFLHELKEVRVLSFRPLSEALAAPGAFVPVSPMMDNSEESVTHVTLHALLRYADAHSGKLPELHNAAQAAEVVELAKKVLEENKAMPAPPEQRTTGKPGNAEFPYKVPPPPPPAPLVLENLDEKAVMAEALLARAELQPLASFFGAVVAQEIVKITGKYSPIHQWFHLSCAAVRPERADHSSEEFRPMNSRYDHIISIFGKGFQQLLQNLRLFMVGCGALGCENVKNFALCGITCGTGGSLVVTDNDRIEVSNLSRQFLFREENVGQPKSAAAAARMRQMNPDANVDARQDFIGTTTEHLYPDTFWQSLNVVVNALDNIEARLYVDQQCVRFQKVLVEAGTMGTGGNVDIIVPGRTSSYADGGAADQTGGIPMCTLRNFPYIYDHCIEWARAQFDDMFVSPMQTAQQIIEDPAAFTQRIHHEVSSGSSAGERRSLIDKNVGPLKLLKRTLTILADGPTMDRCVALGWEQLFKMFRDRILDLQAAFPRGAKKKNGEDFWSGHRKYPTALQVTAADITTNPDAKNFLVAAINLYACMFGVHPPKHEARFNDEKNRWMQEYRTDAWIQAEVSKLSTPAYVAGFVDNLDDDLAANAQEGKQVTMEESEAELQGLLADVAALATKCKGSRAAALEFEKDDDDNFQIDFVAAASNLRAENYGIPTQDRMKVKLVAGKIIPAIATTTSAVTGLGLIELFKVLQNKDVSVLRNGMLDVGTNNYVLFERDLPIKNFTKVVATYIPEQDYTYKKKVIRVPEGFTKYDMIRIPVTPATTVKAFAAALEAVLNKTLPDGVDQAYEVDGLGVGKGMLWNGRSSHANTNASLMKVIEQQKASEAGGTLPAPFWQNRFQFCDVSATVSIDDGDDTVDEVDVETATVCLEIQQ
Nature of the assay: Leishmania donovani Ubiquitin Activating Enzyme (LdE1). To be noted: 30 µM. It is filed as functional.

Assay [3] deals with Sialic acid-binding Ig-like lectin 9 (Homo sapiens) (UniProt Q9Y336). Nature of the assay: Hs-Siglec9 ALPHAscreen SOP 20170721. The conditions noted are these: 10 µM. (Alpha assays give light when donor and acceptor beads are brought close together.)
The test system of the next assay is Trypanosoma cruzi. Nature of the assay: Trypanosoma cruzi phosphomannomutase and mannose-1-phosphate guanylyltransferase assay. The format is functional. The conditions noted are these: 10 µM.
For assay [4], the target named is T2, Arginase-2, mitochondrial (Homo sapiens) (UniProt P78540).
T2 sequence (whole entry): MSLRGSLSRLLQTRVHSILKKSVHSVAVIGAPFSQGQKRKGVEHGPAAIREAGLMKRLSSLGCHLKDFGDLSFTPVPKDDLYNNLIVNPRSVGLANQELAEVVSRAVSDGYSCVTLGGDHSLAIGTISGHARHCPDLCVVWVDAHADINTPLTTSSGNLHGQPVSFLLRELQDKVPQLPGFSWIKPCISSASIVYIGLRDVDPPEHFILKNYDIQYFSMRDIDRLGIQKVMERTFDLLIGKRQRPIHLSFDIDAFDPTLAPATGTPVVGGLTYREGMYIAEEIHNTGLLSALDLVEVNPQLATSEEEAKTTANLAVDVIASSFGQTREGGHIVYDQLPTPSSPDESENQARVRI
Nature of the assay: in vitro enzyme assay to detect the production of urea directly proportional to the activity of Arginase II. Note: in the data most compounds retested in dose-response had high values. The conditions noted are these: 33.3 µM. It is filed as functional.

Assay [5] addresses T3, Proteasome subunit beta (Trypanosoma cruzi) (UniProt O96673).
T3 sequence (whole entry): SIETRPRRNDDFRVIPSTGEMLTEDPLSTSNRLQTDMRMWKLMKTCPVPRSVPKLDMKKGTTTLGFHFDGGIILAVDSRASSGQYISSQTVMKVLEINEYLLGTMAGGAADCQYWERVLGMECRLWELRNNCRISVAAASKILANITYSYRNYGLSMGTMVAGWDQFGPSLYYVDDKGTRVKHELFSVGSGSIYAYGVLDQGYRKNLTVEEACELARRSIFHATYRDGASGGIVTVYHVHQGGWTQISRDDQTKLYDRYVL
Nature of the assay: Trypanosoma cruzi proteasome chymotrypsin-like activity (TcProtChymo) assay. Note: in the data most compounds retested in dose-response had high values. It is filed as functional. To be noted: 9.37 µM.

The species named for a further assay is Homo sapiens. Nature of the assay: To identify inhibition of the IFN signalling (Jak-Stat) pathway via expression of an eGFP reporter gene under the control of an IFN-stimulated response element (ISRE) containing MxA promoter. It is filed as functional. To be noted: 30 µM. In general terms: Reporter assays use an easily measured gene product as a stand-in for the process of interest.

For assay [6], the target named is T4, Tyrosyl-tRNA synthetase, putative (Trypanosoma cruzi (strain CL Brener)) (UniProt Q4DSP6).
T4 sequence (whole entry): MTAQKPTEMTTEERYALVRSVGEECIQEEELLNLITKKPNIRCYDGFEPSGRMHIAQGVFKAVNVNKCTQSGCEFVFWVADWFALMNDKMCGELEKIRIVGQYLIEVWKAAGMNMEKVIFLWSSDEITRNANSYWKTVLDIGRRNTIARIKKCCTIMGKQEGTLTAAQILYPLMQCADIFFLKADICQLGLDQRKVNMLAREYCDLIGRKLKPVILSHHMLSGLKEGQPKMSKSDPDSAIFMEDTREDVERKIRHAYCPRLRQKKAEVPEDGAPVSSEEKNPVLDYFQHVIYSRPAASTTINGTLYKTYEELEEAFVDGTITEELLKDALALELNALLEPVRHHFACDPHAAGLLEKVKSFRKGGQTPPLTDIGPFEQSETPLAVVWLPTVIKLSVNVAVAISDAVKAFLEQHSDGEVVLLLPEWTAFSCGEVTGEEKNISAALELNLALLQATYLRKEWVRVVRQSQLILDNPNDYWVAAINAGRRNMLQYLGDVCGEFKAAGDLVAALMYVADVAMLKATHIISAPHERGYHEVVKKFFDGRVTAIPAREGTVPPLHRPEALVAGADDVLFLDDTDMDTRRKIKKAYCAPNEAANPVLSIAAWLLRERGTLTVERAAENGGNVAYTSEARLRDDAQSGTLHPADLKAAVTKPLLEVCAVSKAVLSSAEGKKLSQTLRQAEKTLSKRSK
Nature of the assay: Trypanosoma cruzi tyrosyl tRNA synthetase (TcYRS) _High Tyrosine SOP. Note: in the data most compounds retested in dose-response had high values. It is filed as functional. To be noted: 30 µM.

Assay [7] concerns the target T4, Tyrosyl-tRNA synthetase, putative (Trypanosoma cruzi (strain CL Brener)). Nature of the assay: Trypanosoma cruzi tyrosyl tRNA synthetase (TcYRS) SOP. It is filed as functional. To be noted: 30 µM.
Assay [8] deals with Chromo domain-containing protein 1 (Saccharomyces cerevisiae (strain ATCC 204508 / S288c) (Baker's yeast)) (UniProt P32657). Nature of the assay: ScCHD-1 Enzyme Inhibition Assay. Note: in the data most compounds retested in dose-response had high values. The format is functional. To be noted: 30 µM.
Chain of Chromo domain-containing protein 1 (Saccharomyces cerevisiae (strain ATCC 204508 / S288c) (Baker's yeast)) (P32657 whole entry, the tested form may be a part): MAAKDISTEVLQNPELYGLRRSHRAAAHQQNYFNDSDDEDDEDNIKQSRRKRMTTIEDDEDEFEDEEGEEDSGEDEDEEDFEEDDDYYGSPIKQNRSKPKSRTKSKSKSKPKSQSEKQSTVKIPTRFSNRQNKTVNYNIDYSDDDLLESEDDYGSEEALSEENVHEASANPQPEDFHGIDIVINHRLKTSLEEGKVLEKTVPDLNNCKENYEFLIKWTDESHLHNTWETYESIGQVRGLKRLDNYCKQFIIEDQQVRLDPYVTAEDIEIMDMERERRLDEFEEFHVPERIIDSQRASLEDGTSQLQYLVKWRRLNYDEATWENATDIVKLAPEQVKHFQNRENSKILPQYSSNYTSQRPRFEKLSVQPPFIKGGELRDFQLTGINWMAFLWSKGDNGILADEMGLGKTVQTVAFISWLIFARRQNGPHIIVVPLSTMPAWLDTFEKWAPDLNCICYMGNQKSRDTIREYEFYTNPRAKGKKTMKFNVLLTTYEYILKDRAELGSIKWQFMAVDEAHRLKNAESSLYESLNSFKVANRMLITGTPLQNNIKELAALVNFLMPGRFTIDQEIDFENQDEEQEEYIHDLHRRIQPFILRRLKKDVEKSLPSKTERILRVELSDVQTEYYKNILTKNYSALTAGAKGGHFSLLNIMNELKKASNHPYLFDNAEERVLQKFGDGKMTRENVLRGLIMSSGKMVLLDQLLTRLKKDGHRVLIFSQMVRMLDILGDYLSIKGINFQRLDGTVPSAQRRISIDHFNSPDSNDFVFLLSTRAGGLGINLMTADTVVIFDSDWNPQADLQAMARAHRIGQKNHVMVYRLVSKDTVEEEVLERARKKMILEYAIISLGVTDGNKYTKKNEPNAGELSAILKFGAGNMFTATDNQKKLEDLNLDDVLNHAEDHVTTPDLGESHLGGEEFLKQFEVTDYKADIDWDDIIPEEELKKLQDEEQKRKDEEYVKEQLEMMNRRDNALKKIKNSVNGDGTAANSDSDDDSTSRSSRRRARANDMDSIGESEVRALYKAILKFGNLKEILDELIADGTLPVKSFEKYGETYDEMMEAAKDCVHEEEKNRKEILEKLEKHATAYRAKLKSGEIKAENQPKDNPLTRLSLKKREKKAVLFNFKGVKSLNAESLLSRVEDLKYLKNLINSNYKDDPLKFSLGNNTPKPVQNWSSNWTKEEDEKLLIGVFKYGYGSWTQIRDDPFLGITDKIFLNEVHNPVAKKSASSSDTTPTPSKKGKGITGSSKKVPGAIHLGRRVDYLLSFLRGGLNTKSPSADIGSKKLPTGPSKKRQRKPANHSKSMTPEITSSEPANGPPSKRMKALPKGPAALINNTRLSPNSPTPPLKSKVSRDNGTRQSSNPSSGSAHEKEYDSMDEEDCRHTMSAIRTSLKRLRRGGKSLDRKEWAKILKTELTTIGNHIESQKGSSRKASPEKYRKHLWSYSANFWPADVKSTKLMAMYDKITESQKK

Chain of Protein translocase subunit SecA (Escherichia coli (strain K12)) (P10408 whole entry): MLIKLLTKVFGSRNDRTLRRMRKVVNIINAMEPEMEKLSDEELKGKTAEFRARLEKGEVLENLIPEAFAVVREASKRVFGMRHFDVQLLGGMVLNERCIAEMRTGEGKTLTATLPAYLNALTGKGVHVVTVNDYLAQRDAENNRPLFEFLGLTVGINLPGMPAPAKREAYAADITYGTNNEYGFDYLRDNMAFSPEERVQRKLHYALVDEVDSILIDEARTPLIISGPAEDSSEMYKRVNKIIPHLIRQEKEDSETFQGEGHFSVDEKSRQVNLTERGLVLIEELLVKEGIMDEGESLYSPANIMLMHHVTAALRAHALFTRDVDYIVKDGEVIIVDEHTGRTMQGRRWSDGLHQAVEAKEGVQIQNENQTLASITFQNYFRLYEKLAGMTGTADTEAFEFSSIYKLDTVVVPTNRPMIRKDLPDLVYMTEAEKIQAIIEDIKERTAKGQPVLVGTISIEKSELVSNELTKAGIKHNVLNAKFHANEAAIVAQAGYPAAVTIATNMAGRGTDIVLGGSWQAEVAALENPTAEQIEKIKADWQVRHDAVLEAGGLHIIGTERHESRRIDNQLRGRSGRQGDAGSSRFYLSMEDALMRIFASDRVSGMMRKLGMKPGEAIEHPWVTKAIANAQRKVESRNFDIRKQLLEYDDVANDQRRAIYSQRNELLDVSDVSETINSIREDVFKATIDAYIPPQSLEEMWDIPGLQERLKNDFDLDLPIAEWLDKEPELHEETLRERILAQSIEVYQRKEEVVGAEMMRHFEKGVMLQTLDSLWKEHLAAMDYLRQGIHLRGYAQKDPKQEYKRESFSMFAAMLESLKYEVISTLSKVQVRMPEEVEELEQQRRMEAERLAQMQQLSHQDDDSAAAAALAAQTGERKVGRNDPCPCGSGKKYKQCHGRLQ
Chain of Sialic acid-binding Ig-like lectin 9 (Homo sapiens) (Q9Y336 whole entry): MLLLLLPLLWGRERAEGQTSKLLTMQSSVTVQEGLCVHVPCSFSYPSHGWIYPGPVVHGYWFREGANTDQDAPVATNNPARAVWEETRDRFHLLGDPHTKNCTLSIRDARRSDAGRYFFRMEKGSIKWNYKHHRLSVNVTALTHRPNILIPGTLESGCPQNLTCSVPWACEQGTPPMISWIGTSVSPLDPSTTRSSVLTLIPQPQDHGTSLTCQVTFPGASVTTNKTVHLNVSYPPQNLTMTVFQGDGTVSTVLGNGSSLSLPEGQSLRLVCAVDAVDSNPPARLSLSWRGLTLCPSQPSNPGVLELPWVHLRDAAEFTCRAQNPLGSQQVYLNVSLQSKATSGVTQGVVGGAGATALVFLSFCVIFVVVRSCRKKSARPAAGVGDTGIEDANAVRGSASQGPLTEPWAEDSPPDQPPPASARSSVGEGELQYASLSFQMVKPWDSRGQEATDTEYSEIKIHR

Take `Cc1cc(C2CCCN2CCCS(=O)(=O)c2ccccc2)no1` (stereo not given): the Percent Effect in assay [1] was -1.74%; in [2], 5.13%; in assay [3], 19.5%; in the assay with Trypanosoma cruzi, -1.41%; in [4], -1.23%; in [5], -8.11%. Moreover, the Percent Effect in the assay filed under Homo sapiens is 8.46%; in [6], 3.35%; in [7] it was 8.43%; in [8], -1.93%.

As for `Cc1cnn(CC2CN(CC(=O)NCCc3cccs3)CCO2)c1` (stereo not given), the Percent Effect in assay [1] was -3.45%; in assay [2] it was 0%; in assay [3] it was 6.55%; in the assay on Trypanosoma cruzi, -4.62%; in assay [4], 0.887%; in [5], 3.48%. The Percent Effect in the assay listed under Homo sapiens was 9.62%; in assay [6], 4.74%; in assay [7] it was -2.56%; in assay [8], -0.407%.

With `CCn1cnnc1CNC(=O)N1CCC(C(=O)NC)CC1`, the Percent Effect in assay [1] was -5.88%; in [2], 5.33%; in assay [3] it was 0.795%; in the assay on Trypanosoma cruzi, -4.42%; in [4], -2.66%; in assay [5] it was 1.78%. Further, the Percent Effect in the assay filed under Homo sapiens was 10.8%; in assay [6] it was -0.526%; in [7], 2.56%; in [8] it was -6.68%.

Regarding `COc1ccc(C2CC(=O)Nc3c2nc2n3CCCC2)cc1OC` (stereo not given), the Percent Effect in assay [1] was -2.41%; in [2] it was 8.11%; in assay [3], 3.86%; in the assay on Trypanosoma cruzi, -4.56%; in [4], 0.35%; in assay [5] it was 15.9%. For the same molecule, the Percent Effect in the assay filed under Homo sapiens is 30.7%; in assay [6], 1.6%; in [7] it was 14.6%; in [8], -4.25%.

Regarding `CCN1CCO[C@]2(CCC[C@H]2COCc2csc(C)n2)C1`, the Percent Effect in [1] is -5.1%; in [2], -1.3%; in assay [3], 11%; with Trypanosoma cruzi, -0.292%; in assay [4], -7.29%; in assay [5], 3.27%. In addition, the Percent Effect in the assay filed under Homo sapiens was -2.57%; in assay [6], 3.68%; in [7], 5.13%; in assay [8], -0.161%.

`COc1ccc(CC(=O)NC2(C)CCS(=O)(=O)C2)cc1F` (stereo not given): the Percent Effect was -0.834% in [1]; 10.7% in assay [2]; -4.85% in assay [3]; 0.803% with Trypanosoma cruzi; -1.77% in [4]; 4.5% in assay [5]. In addition, the Percent Effect is 8.89% in the assay listed under Homo sapiens, 5.79% in assay [6], 12.8% in assay [7] and -12.7% in assay [8].

`CN(C)CC1CN(Cc2ccc3c(c2)OCO3)Cc2nccn2C1` (stereo not given): the Percent Effect is -10.1% in assay [1]; -42.9% in assay [2]; 7.99% in assay [3]; 0.682% with Trypanosoma cruzi; -3.64% in [4]; 5.56% in assay [5]. Further, the Percent Effect was 12.4% in the assay listed under Homo sapiens, 0.526% in assay [6], 0% in assay [7] and -1.33% in assay [8].

Regarding `Cc1cccc(C(=O)N2CCCN(Cc3cnn(C)c3)CC2)n1`, the Percent Effect is -0.00911% in assay [1]; -5.13% in assay [2]; 4.36% in [3]; 1.6% with Trypanosoma cruzi; 6.15% in assay [4]; -6.74% in assay [5]. The Percent Effect in the assay listed under Homo sapiens was 13.4%; in [6], -0.478%; in [7], 1.21%; in [8] it was -3.37%.

As for `Nc1cc(CCC2CN(Cc3ccc(C(=O)O)cc3)CCO2)ccn1` (stereo not given), the Percent Effect in assay [1] is -3.81%; in assay [2], 9.33%; in [3] it was -7.05%; in the assay on Trypanosoma cruzi, -5.72%; in assay [4], -1.77%; in assay [5] it was 13%. In addition, the Percent Effect in the assay filed under Homo sapiens was 12.6%; in assay [6] it was -1.06%; in assay [7], 2.5%; in [8], -22%.

On to `Cc1ccc(N2CCC3(CCCN(C(=O)c4cccnc4)C3)C2)nn1` (stereo not given), for which the Percent Effect is -10.1% in [1]; 1.3% in assay [2]; 11% in [3]; -3.41% in the assay on Trypanosoma cruzi; 0.405% in assay [4]; 16.1% in [5]. The Percent Effect in the assay filed under Homo sapiens was 2.17%; in assay [6], 0.526%; in assay [7], -10.3%; in assay [8] it was 0.442%.

For `c1ncn(CC2CN(Cc3noc(C4CC4)n3)CCO2)n1` (stereo not given), the Percent Effect was -7.36% in [1]; 2.67% in [2]; 2.48% in assay [3]; -1% with Trypanosoma cruzi; -3.55% in assay [4]; -1.1% in assay [5]. Moreover, the Percent Effect in the assay listed under Homo sapiens was 15.2%; in assay [6], -1.58%; in [7], 0%; in assay [8], -8.55%.
